Screens from PubChem BioAssay.
Sampled rows, rich in hits. Any-hit rate of the full collection: about 22%.
Shiga inhibitor: inhibitors of Shiga toxin in Vero cells; Vero cells, Shiga toxin protein synthesis inhibition reporter; inhibition, % at 38.7 µM; 290,000 tested, 9.2% active; AID 2315; in the data active = inhibition mostly above about 28%, no sharp cut-off; inactive = mostly below about 43%
CHX counter: affects cycloheximide protein synthesis inhibition readout, counter-screen | cell reporter, cycloheximide protein synthesis inhibition counterscreen | max response, % | 300,000 tested, 12% active | AID 2314; in the data active = max response mostly above about 13%, no sharp cut-off; inactive = mostly below about 14%; also: read at 38.3 µM for the half of the compounds with a filed dose
Pf growth 96h: P. falciparum growth inhibition at 96 hours; P. falciparum luciferase reporter growth, 96 h; Potency, µM (series often up to 28.7 µM), usual class: inhibitors; 320,000 tested, 6.9% active
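P. falciparum expressing integrated firefly luciferase, in erythrocytes at 2% hematocrit, 0.05% parasitemia, incubated with compounds 96 h at 37 C, 5% CO2. Growth inhibition read as loss of luminescence; two-generation exposure targets delayed-death apicoplast inhibitors.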
LmPK inhibitor: LmPK (Leishmania mexicana) enzyme inhibition; AID 1721; purified LmPK, Kinase-Glo ATP luminescence, 1 h; 290,000 tested, 0.37% active; Q27686; Potency, µM (highest dose often 57.5 µM), actives largely listed as inhibitors
Target sequence (Q27686 whole entry, looked up): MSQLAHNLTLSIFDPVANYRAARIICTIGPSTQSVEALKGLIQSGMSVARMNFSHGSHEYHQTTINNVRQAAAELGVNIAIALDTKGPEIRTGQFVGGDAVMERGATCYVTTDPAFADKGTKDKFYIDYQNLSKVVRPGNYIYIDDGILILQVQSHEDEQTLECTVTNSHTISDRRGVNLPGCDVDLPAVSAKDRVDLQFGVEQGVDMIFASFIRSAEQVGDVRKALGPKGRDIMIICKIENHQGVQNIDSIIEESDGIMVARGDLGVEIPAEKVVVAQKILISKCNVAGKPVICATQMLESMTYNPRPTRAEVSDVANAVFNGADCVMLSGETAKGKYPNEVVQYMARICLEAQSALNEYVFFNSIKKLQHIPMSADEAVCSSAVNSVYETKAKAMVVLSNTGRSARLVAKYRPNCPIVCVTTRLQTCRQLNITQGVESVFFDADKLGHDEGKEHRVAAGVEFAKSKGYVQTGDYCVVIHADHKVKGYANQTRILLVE
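Purified LmPK (0.1 nM) with 0.5 mM PEP and 0.1 mM ADP in imidazole buffer pH 7.2 with MgCl2/KCl, 1 h at room temperature. ATP formed was read by luciferase luminescence and normalized to no-enzyme and uninhibited controls.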
Pf growth 48h: inhibits P. falciparum growth in the first generation, 48 h; 310,000 tested, 5.9% active; AID 504832; Potency, µM (highest dose often 28.7 µM), usual class: inhibitors; P. falciparum luciferase growth in erythrocytes, 48 h
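In quantitative HTS format, infected erythrocytes bearing luciferase-reporter parasites were treated for a single generation at 37 C. Luminescence after adding detection reagent served as the growth measure.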
Large screens that a line does not name were inactive. Unless noted, calls follow the shape of the dose curve; as a rule, active = well fitted inhibition curve with a large enough effect; inconclusive = small, poorly fitted or top-dose-only effect, or another doubt; inactive = no such curve, though single readings can be large or run the other way.

CCN1C(=O)C2CCCCN2c2ccc(C(=O)NCCOC)cc21 (centres undefined)	Pf growth 96h inconclusive
O=C(NNC(=O)c1ccccc1Br)c1cccs1	Shiga inhibitor 65, CHX counter 26
c1ccc(-c2cnnc(N3CCOCC3)n2)cc1	Shiga inhibitor 68, CHX counter 63
Cc1noc(C)c1CSCC(=O)Nc1cc(Cl)ccc1N1CCCCC1	Pf growth 96h 6.6µM, Pf growth 48h inconclusive (no result: Shiga inhibitor, CHX counter, LmPK inhibitor)
Fc1ccc2[nH]c3c(NCc4ccccc4)ncnc3c2c1	Pf growth 96h 3.7µM, Pf growth 48h 5.9µM
C=CCn1c(COc2ccc3c(c2)CCCC3)nnc1SCC(=O)Nc1cccc(SC)c1	Shiga inhibitor 58, CHX counter 47
CCN1CCN(C(=O)/C=C/c2ccccc2[N+](=O)[O-])CC1	none
c1ccc2c(c1)cnc1ccccc12	CHX counter 24, Pf growth 96h inconclusive
CCOc1ccc(NC(=O)CCn2c(=O)[nH]c3ccsc3c2=O)cc1	Pf growth 96h 7.4µM (no result: Pf growth 48h)
Cc1c(NC(=O)c2cccnc2Cl)c(=O)n(-c2ccccc2)n1C	Pf growth 96h inconclusive
COc1cc2cc(C(=O)Nc3ccc4c(c3)OCCO4)[nH]c2cc1OC	Shiga inhibitor 103, CHX counter 47
COc1ccc(-c2cc(C)no2)cc1S(=O)(=O)N1CCN(c2cccc(C)c2)C(C)C1 (centres undefined)	Pf growth 96h inconclusive, Pf growth 48h inconclusive
COc1ccc(NC(=O)/C=C/c2c(Cl)nc3ccccn23)cc1	CHX counter 20
O=C(Nc1ccc2c(c1)CCC2)c1ccccc1	Shiga inhibitor 48, CHX counter 31, LmPK inhibitor inconclusive
c1ccc2c(c1)CCC[C@@H]2C1=NCCN1	none (no result: Shiga inhibitor, CHX counter, LmPK inhibitor)
C=CCNc1nc(N)c(C(=O)c2ccc3c(c2)OCO3)s1	Shiga inhibitor 87, CHX counter 26
O=C(CSc1ncccn1)Nc1ccc2[nH]c(=O)[nH]c2c1	none (no result: Shiga inhibitor, CHX counter, LmPK inhibitor)
O=C(Cn1c(=O)n(-c2cccc(C(F)(F)F)c2)c(=O)c2sccc21)NCC1CCCO1 (centres undefined)	none
CN(CC(=O)NC(=O)NC1CCCCC1)CC(=O)Nc1ccc(OC(F)(F)F)cc1	Pf growth 96h inconclusive, Pf growth 48h 5.2µM (no result: Shiga inhibitor, CHX counter, LmPK inhibitor)
COc1cccc(C2c3[nH]c4ccccc4c3C[C@H]3C(=O)N(c4ccccc4C(=O)N4CCCC4C(=O)O)C(=O)N23)c1 (some centres undefined)	Pf growth 96h inconclusive, Pf growth 48h inconclusive
CCOc1ccc(NC(=O)Nc2cccn(Cc3ccccc3)c2=O)cc1	CHX counter 31, Pf growth 96h inconclusive
FC(F)(F)c1cccc(C2NCc3ccccc3-n3cccc32)c1 (centres undefined)	Pf growth 96h 4.7µM
CCN1CCN(c2ccc(N3CCN(S(=O)(=O)c4cc([N+](=O)[O-])ccc4C)CC3)nn2)CC1	Pf growth 96h inconclusive, Pf growth 48h 10.4µM (no result: Shiga inhibitor, CHX counter, LmPK inhibitor)
Cc1nn(C)cc1NC(=O)c1cc2nc(-c3ccco3)cc(C(F)(F)F)n2n1	none
O=C(Nc1cc(=O)c2ccccc2o1)N1CCOCC1	Pf growth 48h inconclusive
O=C(CN(c1cc(Cl)ccc1Cl)S(=O)(=O)c1ccccc1)N1CCOCC1	none
Clc1cccc(Cl)c1CNCCCSc1ncccn1	CHX counter 7.1
CCCCN(C(=O)c1ccc(S(=O)(=O)N2CCC(C)CC2)cc1)C1CCS(=O)(=O)C1 (centres undefined)	Pf growth 96h inconclusive (no result: Shiga inhibitor, CHX counter, LmPK inhibitor)
O=C(CN1C(=O)NC2(CCCC2)C1=O)Nc1nc(-c2ccccc2)cs1	none (no result: Shiga inhibitor, CHX counter, LmPK inhibitor)
Cc1ccc(NC(=O)c2c(-c3c(F)cccc3Cl)noc2C)cc1F	Pf growth 96h inconclusive, Pf growth 48h 9.3µM
NC(=O)c1ccc(NC(=O)CCc2nc3ccccc3s2)cc1	CHX counter 12
CCc1ccc(-c2cc(C)no2)cc1S(=O)(=O)N1CCN(c2ccccc2F)CC1	Pf growth 48h inconclusive
CCOc1ccc2[nH]c3c(NCCN(C)C)ncnc3c2c1	Pf growth 96h 2.1µM, Pf growth 48h 2.3µM
CC(=O)Nc1ccc(/C=N/Nc2nc3ccccc3[nH]2)cc1	Shiga inhibitor 62, CHX counter 50, Pf growth 96h inconclusive, Pf growth 48h 1.9µM
O=C(NCc1ccco1)c1ccc(COc2ccccc2Cl)cc1	Pf growth 96h inconclusive, Pf growth 48h inconclusive
Cc1cccc(COCC(Cc2ccccc2)N2CCN(C(=O)c3cccc(C)c3)CCC2=O)c1 (centres undefined)	Pf growth 96h inconclusive, Pf growth 48h 13.1µM
COC(=O)c1ccc2nc(-c3ccc(S(C)(=O)=O)cc3)cn2c1	CHX counter 59
CCc1cccc(NC(=O)CCCn2c(=O)[nH]c3ccsc3c2=O)c1	Pf growth 96h 2.9µM
CC(=O)c1ccc(NC(=O)C2(c3ccccc3)CCOCC2)cc1	Shiga inhibitor 112, CHX counter 37
O=C(NCc1ccco1)c1ccc(COc2ccc(Cl)cc2)cc1	Pf growth 96h inconclusive, Pf growth 48h inconclusive
Cc1cc2cc(CCNC(=O)CCc3ccccc3)c(=O)[nH]c2cc1C	Pf growth 96h inconclusive, Pf growth 48h inconclusive
